In PubChem BioAssay (Tox21):
Inconclusive results are not listed. Calls of active or inactive are those of the source. Calls follow the shape of the dose curve; as a rule, active = well fitted cell-killing curve with a large enough effect in the repeat runs; inconclusive = weak or mixed curves, or effect the other way; inactive = flat fitted curve, though single readings scatter.

assay: qHTS RealTime-Glo MT Cell Viability Assay in HEK293 cells - 16 hour (AID 1224872); conditions: RealTime-Glo luminescence; series mostly up to 76.8 µM; activity change, negative = cytotoxicity: at the top concentration; also: nearly all actives have a fitted effect of over 50% in size; as to activity change, negative = cytotoxicity: top concentration of the series differs between compounds
From the text: National Center for Advancing Translational Sciences [NCATS]
NIH Chemical Genomics Center [NCGC]
U.S. Environmental Protection Agency [EPA]
National Institutes of Environmental Health Sciences [NIEHS]
National Toxicology Program [NTP]
U.S. Food and Drug Administration [FDA]
Measure of cell viability is critical in the cell-base assay. Analysis of cell viability is necessary for the characterization of cell responses to cytotoxic drugs and environmental stress. A RealTime-Glo MT Cell Viability Assay to monitor cell viability in real time of continues cell culture during 40 hours of compound treatment was used to screen Tox21 10K library compounds in Hek293 cells. The RealTime-Glo MT Cell Viability Assay is a nonlytic, homogeneous, bioluminescent method to measure cell viability in real time using a simple, plate-based method. The assay involves adding NanoLuc luciferase and a cell-permeant prosubstrate to cells in culture. Viable cells reduce the proprietary prosubstrate to generate a substrate for NanoLuc luciferase. This substrate diffuses from cells into the surrounding culture medium, where it is rapidly used by the NanoLuc Enzyme to produce a luminescent signal. The signal correlates with the number of viable cells, making the assay well suited for cytotoxicity studies.
Tox21 Assay Protocol Summary:
The mixture of Hek293 cell suspension and reagents were dispensed at 600cells/6 ul/well in 1536-well tissue culture treated black solid bottom plates using a Multidrop dispenser. After the assay plates were incubated at a 37 C/5% CO2 incubator for 5 hours, 23 nL of compounds dissolved in DMSO, positive and negative controls was transferred to the assay plate by a pintool work station. The plates were incubated at 37 C for 40 hours. The luminescence intensity were measured at 0h, 8h, 16h, 24h, 32h and 40h time points using ViewLux plate reader during compound treatment.
% is scaled to controls: 0 for no effect and ±100 for the full control effect; potency is read from the fitted curve at half-maximal effect.

| Compound | activity change, negative = cytotoxicity | Potency |
| --- | --- | --- |
| O=C1CCCCO1 | 11.1% (inactive) |  |
| CC1c2ccccc2CN1NC(=O)c1ccc(Cl)c(S(N)(=O)=O)c1 (stereo not given) | 0.39% [at 35.3 µM] (inactive) |  |
| COS(=O)(=O)O | 3.12% (inactive) |  |
| CC(C)NCC(O)c1ccc2ccccc2c1 (stereo not given) | -19.3% [at 35.3 µM] (inactive) |  |
| CC(CO)(CO)CO | -1.52% (inactive) |  |
| CCC(=O)Oc1ccc2c(c1)CC[C@@H]1[C@@H]2CC[C@@]2(C)[C@H]1C[C@@H](OC(=O)CC)[C@@H]2OC(=O)CC | -4.52% [at 35.3 µM] (inactive) |  |
| CO[C@@]1(NC(=O)Cc2cccs2)C(=O)N2C(C(=O)O)=C(COC(N)=O)CS[C@@H]21 | 7.1% [at 35.3 µM] (inactive) |  |
| c1ccc2cnccc2c1 | 6.86% (inactive) |  |
| O=C1NC(c2ccccc2)(c2ccccc2)C(=O)N1COP(=O)(O)O | -2.21% [at 35.3 µM] (inactive) |  |
| O=C(NCN1CCOCC1)c1cnccn1 | -1.87% [at 35.3 µM] (inactive) |  |
| CC1(C)CC(OC(=O)CCCCCCCCC(=O)OC2CC(C)(C)NC(C)(C)C2)CC(C)(C)N1 | 3.79% [at 15.8 µM] (inactive) |  |
| CC1(C)O[C@H]2CC(=O)OC[C@]23[C@H]2CC[C@@]4(C)[C@H](c5ccoc5)OC(=O)[C@H]5O[C@]54[C@]2(C)C(=O)C[C@@H]13 | 4.16% [at 35.3 µM] (inactive) |  |
| COc1cc2c(cc1OC)C(=O)C(CC1CCN(Cc3ccccc3)CC1)C2 (stereo not given) |  | 21.3 µM (active) |
| Cn1c(=O)c2[nH]c(Br)nc2n(C)c1=O | 12.4% [at 35.3 µM] (inactive) |  |
| CC(S)C(C)S (stereo not given) | 15.4% (inactive) |  |
| O=C(CN1CCNCC1)NC1CCCCC1 | -0.679% [at 35.3 µM] (inactive) |  |
| CC1OCCC1=O (stereo not given) | 1.86% (inactive) |  |
| CCOCCOCC | 0.198% (inactive) |  |
| OCCN1CCOCC1 | -0.627% (inactive) |  |
| COc1cc(/C=C/C(N)=O)cc(OC)c1OC | -4.99% [at 35.3 µM] (inactive) |  |

| Compound | activity change, negative = cytotoxicity | Potency |
| --- | --- | --- |
| C=CCOC(=O)CCCCCC | 1.43% (inactive) |  |
| CO[Si](CCCn1c(=O)n(CCC[Si](OC)(OC)OC)c(=O)n(CCC[Si](OC)(OC)OC)c1=O)(OC)OC | 0.856% [at 35.3 µM] (inactive) |  |
| CC1CCc2c(N3CCC(O)CC3)c(F)cc3c(=O)c(C(=O)O)cn1c23 (stereo not given) | -12.1% [at 35.3 µM] (inactive) |  |
| CC(C)(CO)C(O)C(=O)NCCCO (stereo not given) | 5.64% (inactive) |  |
| CC(C)Nc1ccccc1 | 1.37% (inactive) |  |
| N#Cc1ccccc1O | 20.7% (inactive) |  |
| N#Cc1cscn1 | 14.2% (inactive) |  |
| Cc1ccc(C(=O)O)cc1[N+](=O)[O-] | 8.08% (inactive) |  |
| Cn1c(=O)c2c(ncn2CCO)n(C)c1=O | 0.473% [at 35.3 µM] (inactive) |  |
| C=CC(=O)CCCCC | 2.59% (inactive) |  |
| Cc1ccccc1C(N)=O | 4.95% (inactive) |  |
| CCC(C)OC(C)CC (stereo not given) | -0.929% (inactive) |  |
| N[C@@H](Cc1ccc(O)cc1)C(=O)O | 0.747% [at 6.97 µM] (inactive) |  |
| NCCOCCN | 17.6% (inactive) |  |
| Cc1cc(-c2ccccc2)nnc1NCCN1CCOCC1 | 0.232% [at 35.3 µM] (inactive) |  |
| CCO[Si](CC)(OCC)OCC | -10.1% (inactive) |  |
| CC(=O)CCc1ccc(OC(C)=O)cc1 | 11.3% (inactive) |  |
| O=C(O)CONC(=O)c1ccccc1 | 2.66% (inactive) |  |
| C#CCN[C@@H]1CCc2ccccc21 | -7.23% [at 35.3 µM] (inactive) |  |
| CCCCSCCCC | 1.52% (inactive) |  |
